Screens from PubChem BioAssay.
Rpn11 inh – inhibitors of human proteasome Rpn11 | O00487 | human 26S proteasome, Ub4-pepOG fluorescence polarization; 20S core pre-blocked with epoxomicin | hit rate 0.59% among 360,000 | AID 588493 | calls only at 20 µM;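 active means inhibition at 20 µM, scaled to each plate's controls, above about 33%, limit read from the data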
Target sequence (O00487 whole entry, looked up): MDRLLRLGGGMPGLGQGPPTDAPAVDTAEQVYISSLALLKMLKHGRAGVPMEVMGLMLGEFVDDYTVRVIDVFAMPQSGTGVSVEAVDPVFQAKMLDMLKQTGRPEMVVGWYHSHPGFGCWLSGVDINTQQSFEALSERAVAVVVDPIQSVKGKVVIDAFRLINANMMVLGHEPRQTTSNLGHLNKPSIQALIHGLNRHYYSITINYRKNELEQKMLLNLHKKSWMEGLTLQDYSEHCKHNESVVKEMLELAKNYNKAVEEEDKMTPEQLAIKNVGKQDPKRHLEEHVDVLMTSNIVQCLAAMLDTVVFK
Neddyl block – inhibitors of human cullin neddylation | P61081+Q13564 | TR-FRET cullin neddylation, biochemical | inhibition, % at 25 µM | hit rate 0.58% among 360,000; in the data active means inhibition above about 36%
PKA-R1A act – activators of PKA-R1A complex; activation, % at 11.4 µM; P00514+P68181; hit rate 0.083% among 340,000; PKA-R1A dissociation, Cy5-IP20 fluorescence polarization; scaled: DMSO 0%, 113 µM cGMP 100%; AID 504707;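 active means percent activation above the mean of all tested compounds plus 3 SD, cut at about 19% in these data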;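 further: higher means more PKAc released from R1A so a rise in polarization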
PKA-R2B act – PKA-R2B complex activation | P22694+P31323 | hit rate 0.079% among 340,000 | activation, % at 11.4 µM | AID 504700 | PKA-R2B holoenzyme dissociation, Cy5-IP20 fluorescence polarization; R2B truncated from residue 108, S112A mutant; 0% DMSO only, 100% 113 µM cGMP;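 active means activation above a cutoff set at the mean over all compounds plus 3 SD, cut at about 18% in these data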;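 further: higher means more holoenzyme dissociation and a rise in polarization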
Neddyl inh conf – cullin neddylation inhibition, confirmation; shares compounds with Neddyl block; TR-FRET cullin neddylation biochemical assay; calls only at 25 µM; hit rate 13% among 1,800; AID 652217; in the data active means inhibition above about 40%;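 further: neddylation substrate is the cullin 1 ring ligase complex with SKP2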
Of the large screens only hits and unclear results are named; the others gave an inactive call (follow-up assays come after a bar, where shown); ! = not confirmed by another sample. An excerpt weighted towards active compounds, which were near 1.3% of everything screened.

C=CCOCCN(CC)CC	none
CCC(=O)Oc1ccc(C(=O)Nc2ccc3c(c2)C(=O)N(C2CCCCC2)C3=O)cc1	Neddyl block 42.3 | Neddyl inh conf inactive
COCc1cccc(-c2csc(C(C)(O)c3cccc(F)c3)n2)c1 (stereo not drawn)	none (no result: PKA-R1A act, PKA-R2B act)
CCc1nnc(NC(=O)c2cccc(S(=O)(=O)N(C)c3ccccc3)c2)s1	none
COC(=O)c1nc(N)sc1-c1ccccc1	Neddyl block 40.4
CCN(CC)CCNC(=O)Cn1c(-c2ccccn2)nc2ccccc21	Neddyl block 47 | Neddyl inh conf active
CCc1c(C)nc2c(-c3ccccc3)c[nH]n2c1=O	Neddyl block 43.1
CC(=O)c1ccc(NC(=O)C(=O)c2cn(CC(=O)N3CCCCC3)c3ccccc23)cc1	none
O=C(OCc1cc(=O)n2ccsc2n1)c1ccccc1NCCO	Neddyl block 39.1
Cc1ccc(-c2cc(C(=O)OCC(=O)NC3CC3)c3ccccc3n2)cc1	Neddyl block 47.0
c1ccc2cc(C3OCC4(CCCC4)CO3)ccc2c1	none
N#Cc1ncc(-c2ccc3c(c2)OCCOCCOCCOCCO3)nc1C#N	Neddyl block 38 | Neddyl inh conf inactive
Cc1cccc(C)c1NC(=O)c1ccc(OCc2c(C)noc2C)cc1	Neddyl block 49.9 | Neddyl inh conf inactive
Cc1cccc(NS(=O)(=O)c2cccs2)n1	Neddyl block 40 | Neddyl inh conf inactive
O=S1(=O)N=C(Oc2cccc3ccccc23)c2ccccc21	Neddyl block 42.4 | Neddyl inh conf inactive
O=C(O)c1cc(-c2ccc(/C=C3/SC(=S)N(Cc4ccccc4)C3=O)o2)ccc1Cl	none (not shown: Rpn11 inh)
C=CCn1cc(-c2cccc(Cl)c2)cc(C#N)c1=O	Neddyl block 41.1 | Neddyl inh conf inactive
Cc1nn(C)c(C)c1CN(C)C(=O)c1cc2nc(-c3ccco3)cc(C(F)(F)F)n2n1	Neddyl block 42 | Neddyl inh conf inactive
Cc1ccnc(NS(=O)(=O)c2cccs2)c1	none
Cc1[nH]c2ccccc2c1/C=N/Nc1ccccc1[N+](=O)[O-]	none
O=C(NC1CCCc2ccccc21)c1cccc(Br)c1 (stereo not drawn)	none
Cc1ccc2c(c1)-c1cc(C)ccc1C2=O	none
N#Cc1nc(-c2ccccc2F)oc1NCCc1ccccc1	none (not shown: Neddyl block)
Cc1cc(C)c2nc(N3CCN(C)CC3)c(C#N)cc2c1	Neddyl block 42.0 | Neddyl inh conf inactive
Nc1nc(SCc2nc3scc(-c4ccccc4)c3c(=O)[nH]2)n[nH]1	none
CS(=O)(=O)Nc1ccc(-c2cncc3nccn23)cc1	Neddyl block 50.0 (not shown: PKA-R1A act, PKA-R2B act)
CC1=NN(c2ccccc2)C(=O)/C1=C\c1ccc(Br)s1	none
O=C(c1nn2c(C(F)(F)F)cc(-c3ccccc3)nc2c1Cl)N1CCN2CCCC2C1 (stereo not drawn)	none
CCOC(=O)C1=C(C)NC(C)=C(C(=O)OCC)C1C	Neddyl block 47.2
CCOC(=O)N1CCN(C(=O)c2c(Cl)cnn2C)CC1	none
CCN1CCCC1CNC(=O)c1ccc2c(=O)n(CCOC)c(=O)[nH]c2c1 (stereo not drawn)	Neddyl block 44 | Neddyl inh conf inactive
CC1=CN2C(=N)/C(=C/c3ccc(Sc4ccc(Cl)cc4)o3)C(=O)N=C2S1	none
N#Cc1nc(-c2ccccc2F)oc1NCCc1ccccn1	Neddyl block 39.2 | Neddyl inh conf inactive
CCOc1ccccc1/C=N/NC(=O)c1nnn(-c2nonc2N)c1CN1CCCCCC1	none
N#CCC(=O)Nc1ccc(C(=O)N2CCN(c3ccccn3)CC2)cc1	none
CN(C)CCCNc1c2c(nc3cc(-c4cccc(F)c4)nn13)CCC2	Neddyl block 43.0 | Neddyl inh conf inactive
COc1ccc2nc(NC(=O)c3c(C)noc3C)sc2c1	Neddyl block 33.5 | Neddyl inh conf inactive
CCCCNC(=O)c1cn(CC)c2cc(N3CCN(C)CC3)c(F)cc2c1=O	none (not shown: Neddyl block, PKA-R1A act, PKA-R2B act)
CCOC(=O)c1cc2c(=O)n3ccccc3nc2n(C(C)C)c1=NC(=O)c1ccncc1	Neddyl block 67 | Neddyl inh conf active
CN(C)c1ccc(/C=N/NC(=O)COc2ccccc2)cc1	Neddyl block 58.4 | Neddyl inh conf active
COc1cc2ccc(=O)oc2cc1O	none
CC(=O)Nc1ccc(S(=O)(=O)Nc2cccc3cccnc23)cc1	Neddyl block 43.4 | Neddyl inh conf active
O=c1[nH]c2ccccc2cc1CN(Cc1ccco1)S(=O)(=O)c1ccccc1	none
O=C(O)c1cc(-c2ccc3c(c2)OCO3)nc2ccc(Cl)cc12	Neddyl block 54
C/C(=N\NC(=O)c1cccnc1)c1ccc(OC2OCCOC2Oc2ccc(/C(C)=N/NC(=O)c3cccnc3)cc2)cc1 (stereo not drawn)	none
Cc1ccc2cc(C#N)c(N3CCN(C)CC3)nc2c1	none
CCC(=O)Nc1cccc(-c2cn3ccccc3n2)c1	Neddyl block 40.9 | Neddyl inh conf inactive
COc1ccc(N2CCc3c(C)nc4c(OC)cc(OC)cc4c32)c(OC)c1	Neddyl block 41 | Neddyl inh conf inactive
CCN(CC)C(=O)Oc1ccc2oc(=O)cc(-c3cc4cccc(OC)c4o3)c2c1	Neddyl block 48
Cc1ccc(C(=O)N/C(=C/c2ccc(Cl)cc2)C(=O)Nc2cccc(C(=O)O)c2)cc1	none
CCOc1ccc(-n2cc(-c3ccc(OC)c(OC)c3)[nH]c2=S)cc1	none
CCOc1ccc(CNc2ccc(N3CCOCC3)c(C(=O)O)c2)cc1	none
O=c1ccc2cc3c(-c4ccccc4)coc3cc2o1	Neddyl block 45.6 | Neddyl inh conf inactive
O=C1NC(c2cccs2)Nc2sc3c(c21)CCCC3 (stereo not drawn)	Neddyl block 44 | Neddyl inh conf inactive
NC(N)=NC(=O)c1nc(Cl)c(N)nc1N	Neddyl block 40.4! | Neddyl inh conf inactive
COc1ccc(-c2c3c(cc(C)[n+]2[O-])oc2ccc(OC)cc23)cc1	none
Cc1cc(C)n2c(=O)[nH]nc2c1	none (not shown: Neddyl block)
COc1ccc(NC(=O)COc2ccc3c(C)cc(=O)oc3c2)cc1S(=O)(=O)N1CCCCC1	Neddyl block 43
CN(C)c1ccc(/C=N/NC(=O)CNC(=O)c2ccco2)cc1	Neddyl block 40.8 | Neddyl inh conf active
CC(C)C1Oc2cc3oc(=O)ccc3cc2C1=O (stereo not drawn)	Neddyl block 46.2 | Neddyl inh conf inactive
COC(=O)c1ccc(C#Cc2ccccc2)o1	Neddyl block 39 | Neddyl inh conf inactive
COc1ccc(OC)c(NC(=O)COc2coc(CN3CCc4ccccc43)cc2=O)c1	none
CN1c2ccccc2C(O)=C(C(=S)Nc2ccc(F)c(Cl)c2)S1(=O)=O	Neddyl block 44.3 | Neddyl inh conf inactive
O=C(CN1CCN(c2ccc(F)cc2)CC1)c1ccc(O)cc1O	none
